High-throughput results (PubChem)
A selection: hits, their analogues and other compounds. The true share with any hit is near 1.3%.
IDE cell inh: inhibitors of human insulin-degrading enzyme in cells. P14735. HEK cells, FAbetaB cleavage, fluorescence polarization. inhibition, % at 5.59 µM. 320,000 compounds, 0.41% hits;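 active = percent inhibition above the average of all tested compounds plus 3 SD, set per screening campaign, cut at about 16% in these data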;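 also: IDE supplied by intact live HEK cells; FP after avidin binding of uncleaved biotin substrate so inhibition keeps polarization high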
PKA-R2B act: activates the human PKA-R2B holoenzyme complex. P22694+P31323. PKA-R2B holoenzyme dissociation, Cy5-IP20 fluorescence polarization; R2B truncated from residue 108, S112A mutant; 0% DMSO only, 100% 113 µM cGMP. activation, % at 11.4 µM. 340,000 compounds, 0.079% hits. AID 504700;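 active = activation above a cutoff set at the mean over all compounds plus 3 SD, cut at about 18% in these data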;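 also: higher means more holoenzyme dissociation and a rise in polarization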
PKA-R1A activ: activators of PKA-R1A complex; activation, % at 11.4 µM; PKA-R1A dissociation, Cy5-IP20 fluorescence polarization; scaled: DMSO 0%, 113 µM cGMP 100%; AID 504707; 340,000 compounds, 0.083% hits; P00514+P68181;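 active = percent activation above the mean of all tested compounds plus 3 SD, cut at about 19% in these data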;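 also: higher means more PKAc released from R1A so a rise in polarization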
IDE act: activators of human insulin-degrading enzyme in cells; P14735; HEK cells, FAbeta-B cleavage, fluorescence polarization; 0% vehicle, 100% cell-free pure enzyme wells; activation, % at 5.96 µM; 340,000 compounds, 0.073% hits; AID 493087;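 active = activation above the mean of all tested compounds plus 3 SD, set per screening campaign, cut at about 17% in these data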
eLon inh: inhibitors of E. coli Lon protease. purified E. coli Lon protease, fluorescence polarization. inhibition, % at 7.94 µM. P0A9M0. AID 602123. 360,000 compounds, 0.42% hits; in the data active = inhibition above about 13%, passing the limit was not always enough
Rin1 Abl inh: inhibitors of human Rin1-Abl protein interaction | P00519+Q13671 | TR-FRET Rin1/Abl binding, biochemical | inhibition, % at 7.35 µM | 360,000 compounds, 0.4% hits | AID 588664; in the data active = inhibition above about 5%, passing the limit was not always enough
E coli Lon conf: E. coli Lon inhibition confirmation; shares compounds with eLon inh; purified E. coli Lon, fluorescence polarization; inhibition, % at 7.94 µM; 1,400 compounds, 31% hits; in the data active = inhibition above about 16%
Numbers stand for hits; – = inactive; · = not tested or not shown; + = active, no number.

SMILES	IDE cell inh	PKA-R2B act	PKA-R1A activ	IDE act	eLon inh	Rin1 Abl inh	E coli Lon conf
CC(=O)c1ccc(NC(=O)C2CCN(S(=O)(=O)c3cccc4nonc34)CC2)cc1	–	–	–	–	–	–	·
CCOc1cc(C(c2c(O)nc(SC)[nH]c2=O)c2c(O)nc(SC)[nH]c2=O)ccc1O	–	·	·	·	49	–	41
COCCNS(=O)(=O)c1ccc2c(c1)C(=O)c1cc(S(=O)(=O)NCCOC)ccc1-2	–	–	–	–	–	–	·
O=C1C(Br)=Cc2cccc3cccc1c23	–	–	–	–	68	–	57
CC1CN(C(=O)COC(=O)c2cc(Cl)ccc2Cl)CC(C)O1 (stereo unspecified)	–	–	–	–	–	–	·
CCOCC(O)CSCc1ccc(Cl)cc1 (stereo unspecified)	–	–	–	–	–	–	·
Cc1ccc(-c2[nH]c3cc(C(N)=O)ccc3c(=O)c2O)cc1	–	–	–	–	76	–	46
O=c1[nH]nc(-c2ccc(F)cc2)cc1Cc1ccccc1	–	–	–	–	32	–	–
O=c1oc2ccccc2cc1-c1nc(-c2cccs2)cs1	–	–	–	–	39.3	–	45.5
CCOCCCNC(=O)c1cc2c(=O)[nH]c3ccccc3c2s1	–	–	–	–	–	–	·
COC(=O)CCCC1=CC2=C(c3ccccc3)C(=O)C(C)(OC(=O)C3CCCC3)C(=O)C2=CN1CCc1ccccn1 (stereo unspecified)	–	–	–	–	–	–	·
Cn1c2ccccc2c(=O)c2ccc(NCCc3cccs3)cc21	–	–	–	–	91.6	–	22.6
CC(C)n1c2ccccc2c2cc([N+](=O)[O-])ccc21	–	–	–	–	56.0	–	–
CCCNC(=O)c1ccc2c(=O)c(O)c(-c3ccc(C)cc3)[nH]c2c1	–	–	–	–	160	–	141
Cc1ccc(-n2c(O)c(C=Nc3ccccc3-c3n[nH]c(=S)[nH]c3=O)c3ccccc3c2=O)cc1C	·	–	–	–	–	–	·
COc1cc(C=O)cc(OC)c1OS(=O)(=O)c1ccc(NC(C)=O)cc1	–	–	–	–	–	–	·
O=C(Nc1ccccc1)c1cc(C2CCCCN2C(=O)CCCc2ccccc2)on1 (stereo unspecified)	·	·	·	·	–	–	·
CCC/C(=N/NC(=O)c1nnn(-c2nonc2N)c1CN1CCCCC1)c1ccccc1	–	–	–	–	13	–	–
O=[N+]([O-])c1ccc(C2=NN(c3ccccc3)C(c3ccco3)C2)cc1 (stereo unspecified)	·	–	–	–	–	–	·
Cc1cccc(C)c1NC(=O)C1CCN(S(C)(=O)=O)CC1	–	–	–	–	40	–	–
CCC(C)c1ccc(NC(=O)COC(=O)CCNS(=O)(=O)c2cccs2)cc1 (stereo unspecified)	–	–	–	–	26	–	45
CC(=O)c1ccc2noc(-c3ccc(F)cc3)c2c1	–	–	–	–	16	–	58
CCCCNc1nc2ccccc2n1CC(=O)Nc1c(C)cccc1CC	–	–	–	–	25	–	–
CCOc1ncccc1C(=O)Nc1cccc(-n2cnnn2)c1C	–	–	–	–	–	–	·
O=C1NC(=S)/C(=C\c2ccc(-c3ccccc3Cl)o2)S1	–	–	–	–	47.6	–	20.2
SMILES	IDE cell inh	PKA-R2B act	PKA-R1A activ	IDE act	eLon inh	Rin1 Abl inh	E coli Lon conf
O=C1CCCC/C1=C\Nc1ccc(C(=O)O)c(O)c1	–	–	–	–	44	–	–
O=C(CN1CCN(S(=O)(=O)c2ccccc2)CC1)Nc1ccnn1C1CCCC1	–	–	–	–	–	–	·
CCOC(=O)C1=C(c2ccccc2)NC(SC)=C(C#N)C1c1ccco1 (stereo unspecified)	–	–	–	–	–	–	·
CC(=O)Nc1ccc(Nc2ccc3c4c(cc(=O)n3C)-c3ccccc3C(=O)c24)cc1	–	–	–	–	32.8	–	51.9
CCCNC(=O)c1ccc2c(=O)c(O)c(-c3ccc(OC)cc3)[nH]c2c1	–	–	–	–	172	–	112
Oc1[nH]c2ccc(Br)cc2c1N=Nc1ccc(F)cc1	–	–	–	–	–	–	·
CCc1cccc(NC(=O)CCCN2C(=O)NC(C)(C)C2=O)c1	–	–	–	–	–	–	·
O=C1C2C3C=CC(C3)C2C(=O)N1CC1CCCO1 (stereo unspecified)	–	–	–	–	–	–	·
CS(=O)(=O)c1ccc(Cl)c(NC(=O)CCCc2nc3ccccc3c(=O)[nH]2)c1	–	–	–	–	–	–	·
